Drawing on PubChem BioAssay (EPA / NIEHS), this text covers outcome and AC50 for six molecules.

Common to all, as to details: mRNA level, 48 h; actives raise or lower the signal
Read-out in assay [1]: Cytochrome P450 3A7 (Homo sapiens) (UniProt P24462)
The experiment in a line: LTEA_HepaRG_CYP3A7: Life Technologies and Expression Analysis (LTEA) Assay for CYP3A7 using HepaRG (AID 2283492). The gist of the method: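 Human HepaRG liver cells, 48 h post-plating, switched to serum-free induction medium and exposed in duplicate for 48 h. Dosing: 100 uM top, half-log dilutions, 8 points, 0.5% DMSO vehicle. Read-out: CYP3A7 mRNA, gain or loss fitted against DMSO baseline.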

Read-out in assay [2]: CYP3A5 (gene 1577)
The experiment in a line: LTEA_HepaRG_CYP3A5: Life Technologies and Expression Analysis (LTEA) Assay for CYP3A5 using HepaRG (AID 2283493). The gist of the method:
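mRNA induction or loss of CYP3A5 assessed in HepaRG after 48 h dosing, 100 uM top concentration, duplicate wells; TaqMan qRT-PCR with ACTB, GAPDH, POLR2A normalization; 0.5% DMSO as negative control.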

Read-out in assay [3]: Cytochrome P450 4A22 (Homo sapiens) (UniProt Q5TCH4)
Description: LTEA_HepaRG_CYP4A22: Life Technologies and Expression Analysis (LTEA) Assay for Cytochrome P450 4A22 (CYP4A22) using HepaRG (AID 2283495). The gist of the method: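 Readout is CYP4A22 transcript induction or loss, quantified by qRT-PCR and normalized to ACTB, GAPDH and POLR2A. Human HepaRG cells receive test chemicals for 48 h at eight half-log concentrations from 100 uM in 0.5% DMSO.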

Read-out in assay [4]: Cytochrome P450 7A1 (Homo sapiens) (UniProt P22680)
The experiment in a line: LTEA_HepaRG_CYP7A1: Life Technologies and Expression Analysis (LTEA) Assay for Cytochrome P450 7A1 (CYP7A1) using HepaRG (AID 2283496). The procedure, abridged:
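Gene expression endpoint in human HepaRG liver cells treated for 48 h with test chemicals (up to 100 uM, 0.5% DMSO). Values come from bidirectional concentration-response fitting versus DMSO.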

Read-out in assay [5]: Glutathione S-Transferase (GSTA2), GSTA2 (gene 2939)
Description: LTEA_HepaRG_GSTA2: Life Technologies and Expression Analysis (LTEA) Assay for Glutathione S-Transferase (GSTA2) using HepaRG (AID 2283497). The gist of the method:
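Differentiated human HepaRG cells were exposed in duplicate for 48 h in serum-free induction medium, 8 points from 100 uM top in half-log steps, 0.5% DMSO. GSTA2 mRNA was measured by TaqMan qRT-PCR, normalized to ACTB, GAPDH and POLR2A; bidirectional fit versus DMSO.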

Read-out in assay [6]: Glutamate-cysteine ligase catalytic (GCLC), GCLC (gene 2729)
The experiment in a line: LTEA_HepaRG_GCLC: Life Technologies and Expression Analysis (LTEA) Assay for Glutamate-cysteine ligase catalytic (GCLC) using HepaRG (AID 2283498). The procedure, abridged:
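Differentiated HepaRG cells exposed 48 h in serum-free induction medium, eight-point half-log series topping at 100 uM in 0.5% DMSO, duplicates. GCLC mRNA by qRT-PCR normalized to ACTB, GAPDH and POLR2A, fitted bidirectionally versus DMSO.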

Read-out in assay [7]: growth arrest and DNA damage 45 (GADD45G), GADD45G (gene 10912)
The experiment in a line: LTEA_HepaRG_GADD45G: Life Technologies and Expression Analysis (LTEA) Assay for growth arrest and DNA damage 45 (GADD45G) using HepaRG (AID 2283499). The procedure, abridged:
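Gain or loss of GADD45G mRNA, quantified by TaqMan qRT-PCR against three housekeeping genes, is fitted in both directions relative to 0.5% DMSO. Human HepaRG cultures receive test chemical for 48 h at up to 100 uM.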

Read-out in assay [8]: Glutamate-cysteine ligase regulatory (GCLM), GCLM (gene 2730)
The experiment in a line: LTEA_HepaRG_GCLM: Life Technologies and Expression Analysis (LTEA) Assay for Glutamate-cysteine ligase regulatory (GCLM) using HepaRG (AID 2283500). The procedure, abridged: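 Human liver HepaRG cultures receive test chemicals for 48 hours at up to 100 uM in 0.5% DMSO. GCLM expression is measured by qRT-PCR and analysed for increases or decreases against vehicle.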

Read-out in assay [9]: Glutathione S-transferase M3 (GSTM3), GSTM3 (gene 2947)
The experiment in a line: LTEA_HepaRG_GSTM3: Life Technologies and Expression Analysis (LTEA) Assay for Glutathione S-transferase M3 (GSTM3) using HepaRG (AID 2283501). The gist of the method: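 HepaRG, plated 48 h, then serum-free induction medium; test chemical 48 h, duplicate; 100 uM top, half-log x8, 0.5% DMSO. Read-out: GSTM3 mRNA (TaqMan qRT-PCR, Fluidigm array). Bidirectional fit vs DMSO.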

Read-out in assay [10]: Heat shock 70 kDa protein 1 (HSPA1A), gene 3303
The experiment in a line: LTEA_HepaRG_HSPA1A: Life Technologies and Expression Analysis (LTEA) Assay for Heat shock 70 kDa protein 1 (HSPA1A) using HepaRG (AID 2283502). The gist of the method:
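HSPA1A induction in human HepaRG liver cells is measured after 48 h of chemical treatment (100 uM maximum, 0.5% DMSO vehicle). Expression comes from qRT-PCR normalized to endogenous controls.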

Read-out in assay [11]: Hypoxia-inducible factor 1-alpha (Homo sapiens) (UniProt Q16665)
Description: LTEA_HepaRG_HIF1A: Life Technologies and Expression Analysis (LTEA) Assay for Hypoxia-inducible factor 1 (HIF1A) Trancription factor using HepaRG (AID 2283503).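 Also: HIF1A transcript by TaqMan qRT-PCR normalized to ACTB GAPDH and POLR2A.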 The procedure, abridged:
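HepaRG, 48 h exposure, 8-pt half-log series from 100 uM, 0.5% DMSO vehicle, duplicates. Readout: HIF1A transcript by qRT-PCR (Fluidigm array), housekeeping-normalised. Bidirectional curve fit vs DMSO baseline.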

Read-out in assay [12]: 3-Hydroxy-3-Methylglutaryl-CoA Synthase 2 (HMGCS2), HMGCS2 (gene 3158)
The experiment in a line: LTEA_HepaRG_HMGCS2: Life Technologies and Expression Analysis (LTEA) Assay for 3-Hydroxy-3-Methylglutaryl-CoA Synthase 2 (HMGCS2) using HepaRG (AID 2283504). The procedure, abridged: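 HepaRG, plated 48 h then switched to serum-free induction media; cmpd 8-pt, max 100 uM, 1/2-log, 0.5% DMSO, n=2, 48 h. HMGCS2 mRNA by Fluidigm TaqMan qRT-PCR, ACTB/GAPDH/POLR2A norm; bidirectional fit vs DMSO.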

Read-out in assay [13]: HGF (gene 3082)
The experiment in a line: LTEA_HepaRG_HGF: Life Technologies and Expression Analysis (LTEA) Assay for Hepatocyte Growth Facto (HGF) using HepaRG (AID 2283505). The gist of the method:
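Read-out is HGF transcript level by qRT-PCR, normalized to three housekeeping genes, fitted bidirectionally against 0.5% DMSO vehicle. Human HepaRG cells received test chemicals for 48 h at up to 100 uM.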

Read-out in assay [14]: Insulin Like Growth Factor 1 (IGF1), IGF1 (gene 3479)
The experiment in a line: LTEA_HepaRG_IGF1: Life Technologies and Expression Analysis (LTEA) Assay for Insulin Like Growth Factor 1 (IGF1) using HepaRG (AID 2283506). The gist of the method: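 Using human HepaRG liver cells, IGF1 transcript induction or suppression is measured 48 h after dosing across eight concentrations capped at 100 uM. Values derive from bidirectional concentration-response fitting with DMSO as baseline.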

Read-out in assay [15]: Intercellular Adhesion Molecule 1 (ICAM1), ICAM1 (gene 3383)
The experiment in a line: LTEA_HepaRG_ICAM1: Life Technologies and Expression Analysis (LTEA) Assay for Intercellular Adhesion Molecule 1 (ICAM1) using HepaRG (AID 2283507). The gist of the method: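 Readout is qRT-PCR mRNA level, normalized to three housekeeping genes and fitted bidirectionally against 0.5% DMSO vehicle. Human HepaRG cultures received compound for 48 h, top concentration 100 uM with half-log dilutions.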

Read-out in assay [16]: Insulin-like growth factor-binding protein 1 (IGFBP1), IGFBP1 (gene 3484)
Description: LTEA_HepaRG_IGFBP1: Life Technologies and Expression Analysis (LTEA) Assay for Insulin-like growth factor-binding protein 1 (IGFBP1) using HepaRG (AID 2283508). The gist of the method:
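Thawed HepaRG cells are plated for 48 h, switched to serum-free induction medium, then dosed in duplicate for another 48 h (100 uM top, half-log steps). Lysates in RLT go to qRT-PCR, and gain or loss of signal is fitted relative to vehicle.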

Read-out in assay [17]: Interleukin 6 (IL6), IL6 (gene 3569)
Description: LTEA_HepaRG_IL6: Life Technologies and Expression Analysis (LTEA) Assay for Interleukin 6 (IL6) using HepaRG (AID 2283509). The gist of the method: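 HepaRG cells exposed in duplicate for 48 h to eight half-log concentrations, top 100 uM, in 0.5% DMSO serum-free induction medium. mRNA measured by qRT-PCR, normalized to ACTB, GAPDH and POLR2A. Bidirectional fit versus DMSO.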

Read-out in assay [18]: Interleukin 6 Receptor (IL6R), IL6R (gene 3570)
Description: LTEA_HepaRG_IL6R: Life Technologies and Expression Analysis (LTEA) Assay for Interleukin 6 Receptor (IL6R) using HepaRG (AID 2283510). The gist of the method:
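Concentration-response in human liver HepaRG cells: eight concentrations from 100 uM downward by half-logs, 48 h exposure, 0.5% DMSO vehicle. IL6R mRNA change measured by qRT-PCR and fitted in both directions relative to vehicle.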

Read-out in assay [19]: Potassium channel subfamily K member 1 (KCNK1), KCNK1 (gene 3775)
Description: LTEA_HepaRG_KCNK1: Life Technologies and Expression Analysis (LTEA) Assay for Potassium channel subfamily K member 1 (KCNK1) using HepaRG (AID 2283511). The procedure, abridged:
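Differentiated HepaRG cells, 48 h exposure in serum-free induction medium with 0.5% DMSO; 8 concentrations, half-log from 100 uM, duplicate. KCNK1 mRNA by qRT-PCR, normalized to ACTB, GAPDH, POLR2A; bidirectional fit vs DMSO.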

Read-out in assay [20]: Fatty Acid-Binding Protein 1 (FABP1), FABP1 (gene 2168)
The experiment in a line: LTEA_HepaRG_FABP1: Life Technologies and Expression Analysis (LTEA) Assay for Fatty Acid-Binding Protein 1 (FABP1) using HepaRG (AID 2283494). The procedure, abridged: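 Differentiated human HepaRG cells exposed 48 h in serum-free induction medium to eight half-log concentrations up to 100 uM (0.5% DMSO), duplicate. FABP1 mRNA by qRT-PCR, normalised to ACTB, GAPDH, POLR2A; bidirectional fitting against DMSO.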

The structures appear in SMILES notation. Active and inactive are the calls of the source. The calls were made as follows: active = hit-call score of the fitted dose curve at least 0.9, where 1 is the maximum; inactive = score below 0.9.

Sequence of Hypoxia-inducible factor 1-alpha (Homo sapiens) (Q16665 whole entry, looked up): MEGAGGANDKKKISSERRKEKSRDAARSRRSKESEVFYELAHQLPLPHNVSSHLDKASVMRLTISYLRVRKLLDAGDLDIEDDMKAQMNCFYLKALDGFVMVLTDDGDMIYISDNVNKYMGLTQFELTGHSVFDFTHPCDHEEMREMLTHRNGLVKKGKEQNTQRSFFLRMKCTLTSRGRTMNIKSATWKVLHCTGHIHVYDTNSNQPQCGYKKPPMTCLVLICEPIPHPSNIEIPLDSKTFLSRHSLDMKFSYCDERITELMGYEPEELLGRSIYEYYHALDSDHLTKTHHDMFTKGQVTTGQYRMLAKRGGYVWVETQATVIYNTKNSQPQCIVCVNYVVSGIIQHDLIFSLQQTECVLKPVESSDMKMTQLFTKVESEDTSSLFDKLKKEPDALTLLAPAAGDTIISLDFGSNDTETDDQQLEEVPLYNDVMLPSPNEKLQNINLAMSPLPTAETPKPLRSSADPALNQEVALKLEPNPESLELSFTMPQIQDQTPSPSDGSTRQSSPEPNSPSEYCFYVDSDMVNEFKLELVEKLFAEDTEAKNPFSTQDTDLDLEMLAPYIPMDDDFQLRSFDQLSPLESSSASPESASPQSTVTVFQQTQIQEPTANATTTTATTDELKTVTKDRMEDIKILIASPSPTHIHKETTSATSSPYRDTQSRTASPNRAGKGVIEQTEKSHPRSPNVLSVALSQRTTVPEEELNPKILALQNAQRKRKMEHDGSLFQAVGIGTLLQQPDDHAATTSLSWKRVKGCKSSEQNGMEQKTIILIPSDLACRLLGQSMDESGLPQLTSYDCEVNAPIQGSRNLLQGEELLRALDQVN
Sequence of Cytochrome P450 3A7 (Homo sapiens) (P24462 whole entry, looked up): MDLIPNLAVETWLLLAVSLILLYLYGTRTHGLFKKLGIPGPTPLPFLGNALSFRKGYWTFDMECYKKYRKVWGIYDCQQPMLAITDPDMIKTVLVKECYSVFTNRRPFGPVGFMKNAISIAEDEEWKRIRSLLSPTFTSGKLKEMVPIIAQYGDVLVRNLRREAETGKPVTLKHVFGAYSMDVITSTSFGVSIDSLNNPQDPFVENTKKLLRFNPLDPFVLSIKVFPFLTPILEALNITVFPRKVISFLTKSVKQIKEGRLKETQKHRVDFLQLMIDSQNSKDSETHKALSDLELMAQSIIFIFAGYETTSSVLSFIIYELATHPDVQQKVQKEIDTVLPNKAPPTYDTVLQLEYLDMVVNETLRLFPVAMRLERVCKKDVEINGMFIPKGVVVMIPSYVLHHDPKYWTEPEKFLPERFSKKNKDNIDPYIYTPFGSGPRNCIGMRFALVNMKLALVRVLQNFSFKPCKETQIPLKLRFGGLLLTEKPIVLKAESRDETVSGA

As to `COP(=O)(OC)OC=C(Cl)Cl`, the call in assay [1], in assay [2], in assay [3], in assay [4], in assay [5] and in assay [6] was inactive. Also, the call in [7], in [8], in assay [9], in assay [10], in [11] and in [12] was inactive. Further, the result in assay [13], in [14], in assay [15], in assay [16], in assay [17] and in assay [18] was inactive. Besides, the result in assay [19] was inactive.

Take `CCCN(CCC)c1c([N+](=O)[O-])cc(C(F)(F)F)cc1[N+](=O)[O-]`: the result in [1], in assay [2], in [20], in assay [3], in assay [4] and in assay [6] was inactive. The call in assay [7], in assay [8], in assay [9], in assay [10], in assay [11] and in [12] was inactive. The molecule was called inactive in [13], in [14], in [15], in assay [16], in assay [17] and in [18]. The result in assay [19] was inactive.

In the case of `COc1nn(CSP(=S)(OC)OC)c(=O)s1`, the outcome in [1], in [2], in [20], in assay [3], in assay [4] and in assay [6] was inactive. Further, the molecule was classed as inactive in [7], in assay [8], in assay [9], in assay [10], in assay [11] and in assay [12]. The call in assay [13], in assay [14], in assay [15], in assay [16], in assay [17] and in assay [18] was inactive. Also, the call in [19] was inactive.

As to `O=C1c2ccccc2C(=O)N1SC(Cl)(Cl)Cl`, the outcome in assay [1], in [2], in assay [20], in [3], in assay [4] and in assay [6] was inactive. Besides, the result in assay [7], in assay [8], in [9], in assay [10], in assay [11] and in assay [12] was inactive. In addition, the call in assay [13], in assay [14], in assay [15], in assay [16], in [17] and in assay [18] was inactive. In addition, in assay [19], the call was inactive.

The term AC50 denotes the concentration giving half of the maximal activity seen. As for `N#Cc1c(Cl)c(Cl)c(Cl)c(C#N)c1Cl`, the AC50 is 50 µM (active) in [1]; 77.7 µM (active) in [20]; 34 µM (active) in [5]; 17.3 µM (active) in assay [10]; 3.27 µM (active) in assay [16]. For the same molecule, the molecule was classed as inactive in assay [2], in assay [4], in assay [6], in [7], in assay [8] and in assay [9]. Besides, the result in assay [11], in assay [12], in assay [13], in [14], in assay [15] and in [17] was inactive. Also, the molecule was called inactive in assay [18] and in [19].

For the molecule `CCC(C)(NC(=O)c1cc(Cl)c(C)c(Cl)c1)C(=O)CCl` (centres undefined), the half-maximal activity concentration (AC50) in assay [1] is 82.1 µM (active); in assay [2] it was 89.6 µM (active); in [20], 46.5 µM (active); in assay [3] it was 74.9 µM (active); in assay [4], 73.8 µM (active); in [9], 50.2 µM (active). The concentration at half-maximal activity (AC50) in [10] is 89.2 µM (active); in assay [12], 80.6 µM (active); in [13], 77.4 µM (active); in [16], 80.8 µM (active); in assay [19], 50.2 µM (active). Further, the call in [6], in assay [7], in [8], in assay [11], in assay [14] and in assay [15] was inactive. Moreover, the result in assay [17] and in assay [18] was inactive.
